# The source made the active and inactive calls. How the calls were made is not given here.
# Target: Lysosomal alpha-glucosidase (Homo sapiens) (UniProt P10253)
# Assay: Direct Measure of the Activation of Acid alpha-Glucosidase Catalytic Rate
# Conditions: purified enzyme, 4MU-alpha-Glc conversion, LC-MS; at 37.5 µM; stronger effect = higher value
# Description: NIH Chemical Genomics Center [NCGC] NIH Molecular Libraries Probe Production centers Network [MLPCN] MLPCN Grant: 1R03MH084841-01 Assay Submitter (PI): Wei Zheng NCGC Assay Overview: Alpha-glucosidase is responsible for hydrolysis of terminal, non-reducing 1,4-linked alpha-D-glucose residues with release of alpha-D-glucose. It is a lysosomal hydrolase that is required for the degradation of a small percentage (1-3%) of cellular glycogen in human. Deficiency of this enzyme results in glycogen-storage disease type II (GSDII), also referred to as Pompe disease, an autosomal recessive disorder. Structurally normal glycogen is accumulated in lysosomes and cytoplasm in affected patients, primarily in muscle tissues. Excessive glycogen storage within lysosomes may interrupt normal functioning of other organelles and leads to cellular injury. In turn, this leads to enlargement and dysfunction of the entire organ involved (eg, cardiomyopathy and muscle weakness). It has reported that the improper folding and trafficking of alpha-glucosidase resulting from the genetic mutations may account for a significant number of Pompe patients. […]
# The catalysis rate of the 4MU-alpha-Gluc substrate by acid alpha-glucosidase was measured using LC-MS. […] (5) Add 50 ul stop solution (1M NaOH and 1M Glycine mixture, pH 10) (6) Run LC-MS and integrate peaks to quantitate amount of product
row,Compound,substrate conversion
1,CCCN1CNc2c(c(=O)[nH]c(=S)n2CCc2ccc(OC)c(OC)c2)C1,28% (active)

# Same assay, conditions: purified enzyme, 4MU-alpha-Glc conversion, LC-MS; conversion; at 5 µM; stronger effect = higher value
row,Compound,substrate conversion
1,CCCN1CNc2c(c(=O)[nH]c(=S)n2CCc2ccc(OC)c(OC)c2)C1,20%
